# Measurements reported in PubChem BioAssay (NCATS).
# Records with an inconclusive call do not appear. Entries that show only a call come without a potency. Calls of active or inactive are those of the source. Calls come from the whole dose curve; as a rule, active = well fitted curve in the direction sought with a large enough effect; inconclusive = small, poorly fitted or top-dose-only effect, or another doubt; inactive = no such curve, though single readings can be large; an effect the other way counts as inactive or inconclusive.
# Assays:
# [1] = target: Aldehyde dehydrogenase, mitochondrial (Homo sapiens) (UniProt P05091); assay: qHTS for Inhibitors of the Aldehyde Dehydrogenase Family (ALDH2) Primary screen (AID 2061308); conditions: ALDH2 enzyme inhibition qHTS, 1536-well; series mostly up to 56 µM; note: nearly all actives have a fitted effect of over 55% in size; note: potency is the fitted concentration of half-maximal effect
# [2] = target: Retinaldehyde dehydrogenase 3 (Homo sapiens) (UniProt P47895); assay: qHTS for Inhibitors of the Aldehyde Dehydrogenase Family (ALDH1A3) Primary screen (AID 2061315); conditions: ALDH inhibition qHTS; series mostly up to 56 µM
SMILES,Potency [1],Potency [2]
O=C(CCCCSc1nnc(-c2cccc3ccccc23)o1)Oc1ccc(F)cc1,inactive,inactive
CC(C)(C)OC(=O)Nc1ncnc2c1C(c1ccccc1)c1c(ccc3ccccc13)O2 (stereo unspecified),inactive,inactive
CC(=O)Nc1sc2c(c1Br)CCNC2,inactive,inactive
Fc1cc(Nc2nc(-c3ccncc3)nc3ccccc23)ccc1-c1cn[nH]c1,inactive,inactive
CNc1oc(-c2cccc3c2OC(F)(F)O3)nc1C#N,inactive,inactive
N#Cc1nc(NC2CCCC2)c2ncn(-c3cc(F)cc(F)c3)c2n1,inactive,inactive
COc1cc2nc(N3CCN(C(=O)c4ccco4)C4CCCCC43)nc(N)c2cc1OC (stereo unspecified),inactive,inactive
CCC(=O)NC(c1ccco1)c1cc([N+](=O)[O-])c2cccnc2c1O (stereo unspecified),inactive,inactive
CC(C)(O)C1Cc2c(ccc(C(=O)CCc3ccccc3)c2O)O1 (stereo unspecified),inactive,inactive
C=CCNc1oc(-c2cccc3ccccc23)nc1C#N,inactive,inactive
O=c1c2ccc(F)cc2nc2sc(Nc3ccc4c(c3)CCC4)nn12,inactive,inactive
Nc1ccccc1CNc1ccc(S(=O)(=O)Nc2nccs2)cc1,inactive,inactive
Cc1cnc(NC(=O)c2cc(S(=O)(=O)N(C)C)ccc2N2CCCC2)s1,inactive,inactive
O=C(CNC(=O)c1ccccc1)OC(C(=O)Nc1ccc2c(c1)OCO2)c1ccccc1 (stereo unspecified),inactive,inactive
COc1ccc(C(=O)Nc2nnc(-c3ccco3)o2)cc1,inactive,inactive
COCCN(CCOC)c1nc(C)nc2c1nc(-c1ccccc1)n2CCCN1CCCCC1C (stereo unspecified),inactive,inactive
COc1cc(O)c(C(CC(=O)N2CCC[C@H](C)C2)c2ccc3c(c2)OCO3)c(OC)c1 (stereo partly specified),inactive,inactive
CCCn1c(-c2ccc(F)cc2)nc2c(NCC3CCCN3CC)nc(C)nc21 (stereo unspecified),inactive,inactive
O=C(O)c1c(-c2ccccc2)no[n+]1[O-],inactive,inactive
Cc1csc(CNc2ncnc3ccc(-c4ccoc4)cc23)c1,inactive,inactive
CC(O)(C(=O)C1CC1(CO)COC1OC(CO)C(O)C(O)C1O)C1C(O)CC2C3CC=C4CC(O)CC(O)C4(C)C3C(O)CC21C (stereo unspecified),inactive,inactive
Cc1cc(NS(=O)(=O)c2ccc(NC(=O)Cc3ccc(C)c(F)c3)cc2)no1,inactive,inactive

SMILES,Potency [1],Potency [2]
O=S(=O)(c1cccc(Cl)c1)N1CCN(S(=O)(=O)c2ccc3c(c2)OCCO3)CC1,inactive,inactive
O=C(Nc1ccc(F)c(C(F)(F)F)c1)Nc1cccc(-c2ccncc2)n1,inactive,inactive
N=c1c2c(ccn1CCCCc1ccccc1)Oc1ccc3ccccc3c1C2c1ccccc1 (stereo unspecified),inactive,inactive
O=[S+]([O-])(Nc1nccs1)c1ccc(NCc2ccc(Cl)c(Cl)c2)cc1,inactive,inactive
COc1ccc(CC(=O)Nc2ccc(S(=O)(=O)Nc3cc(C)on3)cc2)cc1OC,inactive,inactive
NC(=O)C1CCN(c2nc(-c3ccccc3F)cs2)CC1,inactive,inactive
N#Cc1nc(-c2cccc3ccccc23)oc1N,inactive,inactive
CCCn1c(-c2ccc(F)cc2)nc2c(NC(C)CN(C)C)nc(C)nc21 (stereo unspecified),inactive,inactive
CC1CCC/C=C/C(=O)c2c(O)cc(O)cc2CC(=O)O1 (stereo unspecified),inactive,inactive
Cc1c(P(=S)(c2ccccc2)c2ccccc2)[n+]2ccccc2n1Cc1ccccc1,inactive,inactive
CC1(C)CCC(C)(C)c2cc([S+](=O)([O-])N3CCN([S+](=O)([O-])c4c(F)cccc4F)CC3)ccc21,inactive,inactive
CC(=O)Nc1ccc(NC(=S)NC(=O)c2ccc(C(C)(C)C)cc2)cc1,inactive,inactive
O=C(Nc1ccccc1F)c1ccc(O)c2ncccc12,inactive,inactive
Cc1cc(C)c(-c2nnc(NC(=O)Nc3ccc4ccccc4c3)s2)c(C)c1,inactive,inactive
O=[N+]([O-])c1cccc(CSc2nc3ncc(Br)cc3[nH]2)c1,inactive,inactive
CCOc1ccc(NC(=O)c2ccc(-c3nc4ccccc4[nH]3)cc2)cc1Cl,inactive,inactive
CCN(CC)CCn1c(-c2ccccc2)nc2c(NCCO)nc(C)nc21,inactive,inactive
CC(C)(C)OC(=O)N1CCN(c2ccc(NCc3ncc(-c4ccc(C#N)cc4)s3)cc2)CC1,4.47 µM (active),inactive
O=C(Nc1ccc(O)c2ncccc12)c1ccccc1F,inactive,inactive
O=[S+]([O-])(c1c(F)cccc1F)N1CCN([S+](=O)([O-])c2csc3ccccc23)CC1,inactive,inactive
Cc1ccc(S(=O)(=O)NC(N)=NCCC[C@@H](N)C(=O)Nc2cc(C(F)(F)F)ccc2Cl)cc1,inactive,inactive
